Reference: the supplement of paper PMC13094657
± gives the standard deviation of the averaged measurements.

Experiments:
[1] = tested on: MDA-MB-231; experiment: cell viability relative to vehicle unstimulated control (fraction); higher = more viable cells; settings: pre-treatment time: 18 h then 24 h IFNg/TNF
[2] = tested on: MDA-MB-231; experiment: kynurenine production, fold change vs DMSO IFNg/TNF control; higher = more kynurenine produced (less inhibition); settings: pre-treatment time: 18 h then 24 h IFNg/TNF
How it was run: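 MDA-MB-231 cells were seeded in 96-well plates at 7 × 10^4/well and, 24 h later, pre-treated for 18 h with each natural product in 0.1% DMSO. They were then stimulated for 24 h at 37°C with IFNγ (1 U/ml) and TNF (6.25 ng/ml). Supernatants were treated with trichloroacetic acid and p-dimethylaminobenzaldehyde and read at 492 nm against 0–100 μM standards. Kynurenine production is expressed as fold change over cytokine-stimulated vehicle wells on the same plate and, in the first screening round, averaged across duplicate plates.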
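Throughout, for cell viability relative to vehicle unstimulated control: viability of the cells left after supernatant collection, read with Deep Blue dye added for 4 h, as absorbance at 570 nm minus 600 nm.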

SMILES | cell viability [1] | kynurenine production [2]
CC(C)=CCC[C@@H](C)[C@@H]1CC[C@]2(C)C3=C(CC[C@@]12C)[C@@]1(C)CC[C@H](O)C(C)(C)[C@@H]1CC3 [Euphol] (compound dose: 10 uM) | 0.977 ± 0.051 | 1.008 ± 0.0013
C=C1C(=O)O[C@H]2C[C@@H](C)[C@@H]3CCC(=O)[C@@]3(C)[C@@H](OC(C)=O)[C@H]12 [Ergolide] (compound dose: 10 uM) | 0.992 ± 0.072 | 0.246 ± 0.13
CC(=O)OC1CCC2(C)C(CCC3(C)C2CC=C2C4C(C)C(C)CCC4(C(=O)O)CCC23C)C1(C)C (stereo not given) [Ursolic acid acetate] (compound dose: 10 uM) | 1.11 ± 0.14 | 0.771 ± 0.053
CC(C)=CCC[C@H](C)CC=O [(S)-(-)-Citronellal] (compound dose: 10 uM) | 1.04 ± 0.05 | 1.14 ± 0.18
Cc1cc(O)c2c(c1)C(=O)c1cc(O)cc(O[C@@H]3O[C@H](CO)[C@@H](O)[C@H](O)[C@H]3O)c1C2=O [Emodin-8-glucoside] (compound dose: 10 uM) | 0.9845 ± 0.0046 | 0.872 ± 0.14
C=C1CC/C=C(\C)CC[C@@H]2[C@@H]1CC2(C)C [β-Caryophyllene] (compound dose: 10 uM) | 0.9919 ± 0.0069 | 0.844 ± 0.19
O=c1ccoc2cc(O)cc(O)c12 [5.7-dihydroxychromone] (compound dose: 10 uM) | 0.9229 ± 0.0012 | 0.868 ± 0.023
COC(=O)[C@@]1(C)CC[C@]2(C(=O)O)CC[C@]3(C)C(=CC[C@@H]4[C@@]5(C)C[C@H](O)[C@H](O)[C@@](C)(CO)[C@@H]5CC[C@]43C)[C@@H]2C1 [Phytolaccagenin] (compound dose: 10 uM) | 0.924 ± 0.049 | 0.875 ± 0.095
CC(C)(O)[C@H]1CC[C@@](C)([C@H]2[C@@H](O)C[C@@]3(C)[C@@H]4C[C@H](O)[C@H]5C(C)(C)[C@@H](O)CC[C@@]56C[C@@]46CC[C@]23C)O1 [Cyclogalegenin] (compound dose: 10 uM) | 0.999 ± 0.043 | 0.854 ± 0.064
CC1(C)CC[C@]2(C(=O)O)[C@H](O)C[C@]3(C)C(=CC[C@@H]4[C@@]5(C)CC[C@H](O)C(C)(C)[C@@H]5CC[C@]43C)[C@H]2C1 [Echinocystic acid] (compound dose: 10 uM) | 1.03 ± 0.014 | 0.787 ± 0.065
COc1ccc(SC)cc1 [4-methoxythioanisole] (compound dose: 10 uM) | 0.965 ± 0.057 | 0.973 ± 0.12
C[C@H]1[C@H](C)CC[C@]2(C(=O)O)CC[C@]3(C)C(=CC[C@@H]4[C@@]5(C)CC[C@H](O)C(C)(C)[C@@H]5CC[C@]43C)[C@H]12 [Ursolic acid] (compound dose: 10 uM) | 0.973 ± 0.015 | 0.891 ± 0.21
CC(=O)OCC1=C[C@@H]2OC(=O)C3=CO[C@@H](O[C@@H]4O[C@H](CO)[C@@H](O)[C@H](O)[C@H]4O)[C@H]1[C@@H]32 [Asperuloside] (compound dose: 10 uM) | 0.983 ± 0.03 | 0.923 ± 0.15
CC1(C)CCCC2(C)C1CCC1(C)OCCC12 (stereo not given) [Ambroxide] (compound dose: 10 uM) | 0.964 ± 0.053 | 0.891 ± 0.13
CC(=O)OCC1=CCC2C(C=C(C)C(=O)C3(OC(C)=O)CC(C)C(OC(=O)c4ccccc4)C3C1OC(C)=O)C2(C)C (stereo not given) [Euphorbia factor L7b] (compound dose: 10 uM) | 1.07 ± 0.03 | 0.936 ± 0.035
